Measured values published in PubChem BioAssay.
Several values for one entry are separate records, joined by “and”; a condition that tells them apart may be missing. Equal entries are not always repeated. Records with an inconclusive call do not appear. Activity calls are given as the source filed them.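 The calls were made as follows, unless noted: active = normalized viability below 100% at a tested concentration; inactive = the rest.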

What was measured:
[1] = growth inhibition of DIPG glioma cells, dose response, cell-based, SU-DIPG-XVII, MIPE5.0, CellTiter-Glo, qHTS (AID 1347060; cut-off not given, nearly all actives have AC50 up to about 26 µM;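 as to AC50: cells exposed to compound for 48 hours before viability readout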); settings: SU-DIPG-XVII viability, CellTiter-Glo ATP luminescence
[2] = growth inhibition of DIPG glioma cells, dose response, cell-based, SU-DIPG-XIII, MIPE4.0, CellTiter-Glo, qHTS (AID 1347061; cut-off not given, nearly all actives have AC50 up to about 37 µM;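 also: cells exposed to compound for 48 hours before readout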); settings: SU-DIPG-XIII viability, CellTiter-Glo ATP luminescence
[3] = growth inhibition of DIPG glioma cells, dose response, cell-based, JHH-DIPG-1, MIPE4.0, CellTiter-Glo, qHTS (AID 1347062; cut-off not given, nearly all actives have AC50 up to about 27 µM;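 as to AC50: cells exposed to compound for two days before readout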); settings: JHH-DIPG-1 viability, CellTiter-Glo ATP luminescence
[4] = growth inhibition of DIPG glioma cells, dose response, cell-based, SU-DIPG-IV, MIPE4.0, CellTiter-Glo, qHTS (AID 1347063; cut-off not given, nearly all actives have AC50 up to about 30 µM;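 also: compound exposure lasted 48 hours before the viability readout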); settings: SU-DIPG-IV viability, CellTiter-Glo ATP luminescence
[5] = growth inhibition of DIPG glioma cells, dose response, cell-based, SU-DIPG-XIII, MIPE5.0, CellTiter-Glo, qHTS (AID 1347064; cut-off not given, nearly all actives have AC50 up to about 23 µM;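 as to AC50: cells exposed to compound for 48 hours before the viability read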); settings: SU-DIPG-XIII viability, CellTiter-Glo ATP luminescence
[6] = viability loss in pontine glioma line – cell-based, SU-DIPG-XXV, MIPE5.0, CellTiter-Glo, qHTS, dose response (AID 1347065; cut-off not given, nearly all actives have AC50 up to about 26 µM;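 also: cells exposed to compound for 48 hours before ATP readout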); settings: CellTiter-Glo ATP luminescence
[7] = SU-DIPG-XXV glioma cell viability, MIPE5.0 library, qHTS (AID 1347068; cut-off not given, nearly all actives have IC50 up to about 30 µM;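 as to IC50: cells exposed to compound for 48 hours before viability readout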)
[8] = JHH-DIPG-1 glioma cell viability, MIPE5.0 library, CellTiter-Glo luminescence, qHTS (AID 1347067; cut-off not given, nearly all actives have AC50 up to about 26 µM;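 also: cells exposed to compound for 48 hours before readout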); settings: JHH-DIPG-1 glioma viability, CellTiter-Glo ATP luminescence
[9] = sensitizers of A549 cells to miR-34 induction, primary screen, imaging, A549 dox-inducible miR-34, nuclei and caspase counts (AID 1347080;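 active = compounds whose cell count with miR-34 switched on is under 0.7 times the count with it off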); settings: A549 miR-34 inducible, Hoechst nuclei count, 48 h
[10] = survival rescue of mitochondrial mutant cells in low glucose, primary screen, MELAS cybrids, Rieske KO mouse fibroblasts, CellTiter-Glo (AID 1508586;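 active = mean z-score across replicates of 1.96 or higher in either the MELAS or the Rieske mutant cell line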;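 also: z relative to plate mean and SD of compound and empty wells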)
[11] = ovarian cancer cell viability with rucaparib, profiling panel, oncology-focused library, rucaparib conditional (AID 1508598); settings: patient-derived ovarian cancer cells, CellTiter-Glo viability, 144 h, stronger effect = lower value
[12] = SU-DIPG-VI glioma cell viability, MIPE4.0 library, CellTiter-Glo luminescence, qHTS (AID 1347066; cut-off not given, nearly all actives have AC50 up to about 30 µM;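 also: cells exposed to compound for 48 hours before readout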); settings: CellTiter-Glo ATP luminescence
[13] = stronger effect = lower value, cell number ratio, induced over uninduced
[14] = measured here: relative caspase fold change +Dox/-Dox
[15] = measured here: total cells with miR-34 induction, stronger effect = lower value
[16] = measured here: total cells without miR-34 induction
[17] = MELAS cybrid survival, CellTiter-Glo 48 h, stronger effect = higher value
[18] = Rieske KO mouse fibroblast survival, CellTiter-Glo 72 h

Cc1nc(N)ncc1-c1nc(N2CCOCC2)c2sc(C(C)(C)O)cc2n1
active: AC50 [1] 1.66 µM | AC50 [2] 7.43 µM | AC50 [3] 1.32 µM | AC50 [4] 0.332 µM | AC50 [5] 3.32 µM | AC50 [6] 1.05 µM | IC50 [7] 4.68 µM

CO[C@H]1/C=C/O[C@@]2(C)Oc3c(C)c(O)c4c(O)c(c(/C=N/N5CCN(C)CC5)c(O)c4c3C2=O)NC(=O)/C(C)=C\C=C\[C@H](C)[C@H](O)[C@@H](C)[C@@H](O)[C@@H](C)[C@H](OC(C)=O)[C@@H]1C
active: AC50 [5] 20.9 µM
-0.112 and -0.159: z-score [10, 18]
9030 and 9880: cell count [9, 15]
10800 and 11100: cell count [9, 16]
1.31 and 1.13: fold change [9, 14]
inactive: outcome [1] | outcome [2] | outcome [3] | outcome [4] | outcome [8] | fold change [9, 13] 0.839 and 0.889 | z-score [10, 17] 1.76 and 0.859

NC(=O)c1cnc(-c2ccc(C3(N)CCC3)cc2)c(-c2ccccc2)c1
inactive: outcome [1] | outcome [2] | outcome [3] | outcome [4] | outcome [5] | outcome [7]

CC(C)c1cc(-c2n[nH]c(=O)n2-c2ccc3c(ccn3C)c2)c(O)cc1O
active: AC50 [1] 0.0372 µM | AC50 [2] 0.132 µM | AC50 [3] 0.0662 µM | AC50 [4] 0.059 µM | AC50 [5] 0.0417 µM | AC50 [6] 0.0372 µM | IC50 [7] 0.0833 µM | z-score [10, 17] 3.03 | viability ([11]; at 0.00122 µM, OCI-C5x cells, without rucaparib) 98.2% | viability ([11]; at 0.00488 µM, OCI-C5x cells, with rucaparib 10 µM, 100% = cells with rucaparib alone) 96.9% | viability ([11]; at 0.0195 µM, OCI-P5x cells, with rucaparib 20 µM, 100% = cells with rucaparib alone) 85.2% | viability ([11]; at 0.0781 µM, OCI-C5x cells, with rucaparib 10 µM, 100% = cells with rucaparib alone) 44.1% | viability ([11]; at 0.0781 µM, OCI-C5x cells, without rucaparib) 14.7% | viability ([11]; at 0.0781 µM, OCI-P5x cells, with rucaparib 20 µM, 100% = cells with rucaparib alone) 18.8% | viability ([11]; at 0.0781 µM, OCI-P5x cells, without rucaparib) 10.9% | viability ([11]; at 0.313 µM, OCI-C5x cells, with rucaparib 10 µM, 100% = cells with rucaparib alone) 11.6% | viability ([11]; at 0.313 µM, OCI-C5x cells, without rucaparib) 6.96% | viability ([11]; at 0.313 µM, OCI-P5x cells, with rucaparib 20 µM, 100% = cells with rucaparib alone) 6.88% | viability ([11]; at 0.313 µM, OCI-P5x cells, without rucaparib) 5.54% | viability ([11]; at 1.25 µM, OCI-C5x cells, with rucaparib 10 µM, 100% = cells with rucaparib alone) 10% | viability ([11]; at 1.25 µM, OCI-C5x cells, without rucaparib) 6.57% | viability ([11]; at 1.25 µM, OCI-P5x cells, with rucaparib 20 µM, 100% = cells with rucaparib alone) 5.29% | viability ([11]; at 1.25 µM, OCI-P5x cells, without rucaparib) 4.83% | viability ([11]; at 5 µM, OCI-C5x cells, with rucaparib 10 µM, 100% = cells with rucaparib alone) 8.35% | viability ([11]; at 5 µM, OCI-C5x cells, without rucaparib) 6.47% | viability ([11]; at 5 µM, OCI-P5x cells, with rucaparib 20 µM, 100% = cells with rucaparib alone) 6.04% | viability ([11]; at 5 µM, OCI-P5x cells, without rucaparib) 5.33%
0.773: fold change [9, 14]
1450: cell count [9, 15]
1400: cell count [9, 16]
0.0782: z-score [10, 18]
inactive: fold change [9, 13] 1.03 | viability ([11]; at 0.000305 µM, OCI-C5x cells, with rucaparib 10 µM, 100% = cells with rucaparib alone) 102% | viability ([11]; at 0.000305 µM, OCI-C5x cells, without rucaparib) 108% | viability ([11]; at 0.000305 µM, OCI-P5x cells, with rucaparib 20 µM, 100% = cells with rucaparib alone) 116% | viability ([11]; at 0.000305 µM, OCI-P5x cells, without rucaparib) 121% | viability ([11]; at 0.00122 µM, OCI-C5x cells, with rucaparib 10 µM, 100% = cells with rucaparib alone) 100% | viability ([11]; at 0.00122 µM, OCI-P5x cells, with rucaparib 20 µM, 100% = cells with rucaparib alone) 124% | viability ([11]; at 0.00122 µM, OCI-P5x cells, without rucaparib) 119% | viability ([11]; at 0.00488 µM, OCI-C5x cells, without rucaparib) 110% | viability ([11]; at 0.00488 µM, OCI-P5x cells, with rucaparib 20 µM, 100% = cells with rucaparib alone) 126% | viability ([11]; at 0.00488 µM, OCI-P5x cells, without rucaparib) 124% | viability ([11]; at 0.0195 µM, OCI-C5x cells, with rucaparib 10 µM, 100% = cells with rucaparib alone) 117% | viability ([11]; at 0.0195 µM, OCI-C5x cells, without rucaparib) 117% | viability ([11]; at 0.0195 µM, OCI-P5x cells, without rucaparib) 104%

CC(C)c1noc(N2CCC(COc3ccc(-c4ccc(S(C)(=O)=O)cc4)nc3)CC2)n1
inactive: outcome [1] | outcome [2] | outcome [3] | outcome [4] | outcome [5] | outcome [12] | outcome [8] | outcome [7] | fold change [9, 13] 0.733 | z-score [10, 17] -0.22
0.941: z-score [10, 18]
6980: cell count [9, 16]
1.55: fold change [9, 14]
5110: cell count [9, 15]

CCc1c(O)cc(O)c(C(=O)c2ccc(OCCN3CCOCC3)c(OC)c2)c1CC(=O)N(CCOC)CCOC
0.722: z-score [10, 18]
3520: cell count [9, 16]
0.454: fold change [9, 14]
3640: cell count [9, 15]
inactive: outcome [7] | fold change [9, 13] 1.03 | z-score [10, 17] -0.316
active: AC50 [1] 0.235 µM | AC50 [2] 3.32 µM | AC50 [3] 0.372 µM | AC50 [4] 1.32 µM | AC50 [5] 0.833 µM | AC50 [6] 0.742 µM | AC50 [8] 0.742 µM

Clc1ccc2c(N3CCN(CCCN4CCN(c5ccnc6cc(Cl)ccc56)CC4)CC3)ccnc2c1
8790: cell count [9, 16]
inactive: outcome [1] | outcome [2] | outcome [3] | outcome [4] | outcome [5] | outcome [12] | outcome [8] | outcome [7] | fold change [9, 13] 0.978
8600: cell count [9, 15]
1.67: fold change [9, 14]

O=C(CCN1CCN(C(=O)OCc2cc(Cl)cc(Cl)c2)CC1)c1ccc2[nH]c(=O)oc2c1
active: AC50 [1] 20.9 µM | AC50 [5] 23.5 µM | AC50 [8] 16.6 µM
inactive: outcome [2] | outcome [3] | outcome [4] | outcome [12] | outcome [7]

COc1ccccc1N1CCN(CCN(C(=O)C2CCCCC2)c2ccccn2)CC1
inactive: outcome [1] | outcome [2] | outcome [3] | outcome [4] | outcome [5] | outcome [12] | outcome [7] | fold change [9, 13] 0.953 and 0.872 | z-score [10, 17] -0.378
9340 and 10000: cell count [9, 16]
8900 and 8750: cell count [9, 15]
0.432: z-score [10, 18]
0.882 and 0.761: fold change [9, 14]

CC(C)c1cc(C(=O)N2Cc3ccc(CN4CCN(C)CC4)cc3C2)c(O)cc1O
-0.499: z-score [10, 18]
0.921: fold change [9, 14]
active: AC50 [1] 0.468 µM | AC50 [2] 1.18 µM | AC50 [3] 0.296 µM | AC50 [4] 0.526 µM | AC50 [5] 0.742 µM | AC50 [6] 0.525 µM | AC50 [8] 0.661 µM | IC50 [7] 1.48 µM | z-score [10, 17] 2.68
inactive: fold change [9, 13] 0.888
2010: cell count [9, 16]
1780: cell count [9, 15]

CNC(=O)c1ccccc1Nc1nc(Nc2ccc(N3CCOCC3)cc2OC)ncc1Cl
-1.89: z-score [10, 18]
inactive: fold change [9, 13] 0.899 | z-score [10, 17] 0.492
1560: cell count [9, 15]
1730: cell count [9, 16]
0.999: fold change [9, 14]
active: AC50 [1] 0.59 µM | AC50 [2] 5.9 µM | AC50 [3] 1.48 µM | AC50 [4] 2.96 µM | AC50 [5] 0.235 µM | AC50 [6] 0.186 µM | AC50 [8] 0.661 µM | IC50 [7] 1.05 µM

C=Cc1c(C)c2cc3nc(cc4[nH]c(cc5nc(cc1[nH]2)C(C)=C5CCC(=O)O)c(CCC(=O)OC)c4C)[C@@]1(C)C3=CC=C(C(=O)OC)[C@H]1C(=O)OC
active: AC50 [1] 11.8 µM | AC50 [2] 0.743 µM | AC50 [3] 0.0662 µM | AC50 [4] 0.105 µM | AC50 [5] 9.34 µM | AC50 [12] 14.8 µM
